Measured values as given in PubChem BioAssay AID1865 (National Center for Advancing Translational Sciences (NCATS), 2009).
The campaign covered roughly 280,000 compounds. About 540 (0.19%) were called active. About 2% were inconclusive and are not listed. Calls come from the whole dose curve; as a rule, active = well fitted activation curve with a large enough effect; inconclusive = small, poorly fitted or top-dose-only effect; inactive = flat fitted curve, though single readings scatter. Many of the other results were omitted from the sample, so actives are more common in it than they were.

Experiment: Quantitative High-Throughput Screen for Regulators of Epigenetic Control; note: nearly all actives have a fitted effect of over 60% in size; for GFP activation: % of control where 0% means no effect
Conditions: murine LDR cells, GFP reporter derepression, 30 h; series mostly up to 53.9 µM; GFP activation: at the top concentration
Method in brief: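 Murine LDR cells carrying a silenced, genomically integrated CMV-driven GFP reporter were exposed to compound for 30 hours at 37 C. After PBS washes, GFP-positive cells (20–120 um objects) were counted by laser-scanning microplate cytometry.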
Potency is the fitted concentration of half-maximal effect.

Potency, active:
COc1ccc(Cn2c(=O)c3oc4ccccc4c3n(CC(=O)Nc3ccc(F)cc3F)c2=O)cc1 11.2 µM, COc1cccc(C(=O)c2sc3nc(-c4ccccc4)cc(C(F)(F)F)c3c2N)c1 1.58 µM, Cc1ccc(/C=N/NC(=S)Nc2cccc(S(=O)(=O)N(C)C)c2)o1 3.98 µM

GFP activation, inactive:
Cc1nc2sc(C(=O)c3ccccc3)c(N)c2c2c1CCCC2 0%, COc1cc(OC)cc(C(=O)Nc2ccc3nc(Nc4cccc(C(F)(F)F)c4)cc(C)c3c2)c1 -1.23%, CCOC(=O)c1c(C)[nH]c(CCC(=O)NCCCN2CCN(c3cc(C)ccc3C)CC2)c1C -0.109%, O=C1CCCc2cc(S(=O)(=O)N3CCCC(C(=O)NCc4ccccc4)C3)ccc2N1 (stereo unspecified) 1.06%, Cc1ccc(NC(=O)Cn2c(=O)n(-c3ccccc3)c(=O)c3c4c(sc32)CCCC4)cc1 -1.77%, COc1ccc(Cn2c(C(=O)O)c(CNCc3cccc(OC)c3)c3ccc(C)cc32)cc1 0%, COc1ccc(CCN2C(=O)c3oc4cc(C)cc(C)c4c(=O)c3C2c2ccccc2F)cc1OC (stereo unspecified) -0.667%, CN(C)S(=O)(=O)c1cccc(NC(=S)NCc2ccc3c(c2)OCO3)c1 0.935%, Cc1cc2oc(C(=O)N(Cc3ccc(Cl)cc3)Cc3ccco3)c(C)c2cc1Cl -1.85%, COc1cccc(NC(=O)N(Cc2cn(C)c3ccccc23)C2CCCCCC2)c1 2.27%, COc1cc(NC(=O)Cn2c(=O)n(Cc3ccco3)c(=O)c3oc4ccccc4c32)cc(OC)c1 4.43%, CCOC(=O)c1c(C)oc2ccc(N(C(=O)c3ccncc3)S(=O)(=O)c3ccc(CC)cc3)cc12 0%, COc1cc2c(cc1OC)C(COc1ccc(F)cc1)N(C(=O)c1ccccc1F)CC2 (stereo unspecified) 1.18%, COC(=O)c1scc(-c2ccc(C)cc2)c1S(=O)(=O)Nc1cc(Cl)c(OC)cc1OC 0%, CCOC(=O)c1ccc(NC(=O)C2CCN(S(=O)(=O)c3ccc4c(c3)CCCC(=O)N4)CC2)cc1 -1.27%, CC(=O)N1c2ccc(S(=O)(=O)N3CCCCCC3)cc2CC1C(=O)NCc1ccccc1C (stereo unspecified) 14.2%, CCOC(=O)C1CCCN(S(=O)(=O)c2cc(-c3cc(C)no3)ccc2OC)C1 (stereo unspecified) -1.08%, CCCC(=O)Nc1cc(C(=O)NCc2ccc(OC)cc2)ccc1S(=O)(=O)c1ccc(Cl)cc1 1.06%, CN(C)S(=O)(=O)c1cccc(NC(=S)N/N=C/C(=O)c2ccccc2)c1 0%, CCCn1c2ccccc2c2cnn(CC(=O)NCCCOC(C)C)c(=O)c21 0%, COC(=O)c1ccc(C2C(C(=O)Nc3ccccc3)=C(C)Nc3nc4ccccc4n32)cc1 (stereo unspecified) 0%, Cc1cccc(C(=O)Nc2ccc(S(=O)(=O)N3CCCCC3c3cccnc3)cc2)c1 (stereo unspecified) 0%, Cc1ccc2c(N)c(C(=O)c3ccccc3)sc2n1 0.0852%, CCOC(=O)c1c(C)nc2c(c1C)c(=O)oc1ccccc12 -1.99%, CCOC(=O)c1ccc(NC(=O)CSc2nc3c([nH]c4ccccc43)c(=O)n2C)cc1 11.1%, CCOC(=O)c1c(S(=O)(=O)NCC(=O)Nc2ccc(Cl)c(C(F)(F)F)c2)c(C)n(C)c1C -1.3%, Cc1ccc(NC(=O)CSc2nc3ccccc3c3nc(CCn4cncc4C)nn23)cc1F 11.5%, COc1ccc(-c2cccc(NS(=O)(=O)c3cc(C)c(OC)c(C)c3C)c2)nn1 1.69%, N#Cc1ccccc1Cn1cnc2nc3c(cc2c1=O)CCCC3 0%, COc1cccc(-c2nnc(SCC(=O)N3CCC(C)CC3)o2)c1 -1.77%, Cc1oc(-c2ccccc2F)nc1CN1CCC(C(=O)NCCc2ccc(Cl)cc2)CC1 -1.11%, O=c1nc2s/c(=C\c3ccco3)c(=O)n2nc1Cc1ccccc1 -0.952%, COc1ccccc1Nc1nc(N)nc(N)c1S(=O)(=O)c1ccccc1 -1.08%
